Source: PubChem
This is a sample that favours compounds with a hit; in the whole collection about 1.1% have one here.
SNCA expr inh: SNCA gene expression inhibition | Potency, µM (highest dose often 57.2 µM), hits mostly inhibitors | 140,000 tested, 0.17% active | HEK-293 SNCA-luciferase knock-in, luminescence, 24 h; further: nearly all actives have a fitted effect of over 45% in size
GPT2 inhibitor: inhibitors of human GPT2 alanine aminotransferase; Q8TD30; Recombinant GPT2, coupled pyruvate oxidase/HRP Amplex Red fluorescence; Potency, µM (top dose mostly 57.7 µM), hits mostly inhibitors; 100,000 tested, 0.25% active; further: nearly all actives have a fitted effect of over 60% in size
Target sequence (Q8TD30 whole entry, looked up): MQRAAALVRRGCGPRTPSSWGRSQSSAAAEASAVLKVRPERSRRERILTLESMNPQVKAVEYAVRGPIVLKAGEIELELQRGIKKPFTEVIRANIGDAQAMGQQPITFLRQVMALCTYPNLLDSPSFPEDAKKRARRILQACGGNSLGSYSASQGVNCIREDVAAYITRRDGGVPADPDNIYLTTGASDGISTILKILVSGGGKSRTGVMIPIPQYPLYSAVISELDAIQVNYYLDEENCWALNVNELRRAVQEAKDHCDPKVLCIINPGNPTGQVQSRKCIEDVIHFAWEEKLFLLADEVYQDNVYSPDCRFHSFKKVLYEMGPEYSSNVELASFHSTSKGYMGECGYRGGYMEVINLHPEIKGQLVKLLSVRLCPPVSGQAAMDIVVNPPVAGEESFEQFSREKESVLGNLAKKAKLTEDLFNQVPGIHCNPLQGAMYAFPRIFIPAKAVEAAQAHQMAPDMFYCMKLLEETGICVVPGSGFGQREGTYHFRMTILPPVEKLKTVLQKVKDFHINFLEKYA
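Inhibition is scored from Amplex Red fluorescence generated when pyruvate oxidase and HRP act on pyruvate released by GPT2. Reactions contain 10ng/uL enzyme, 250uM a-KG and 2mM L-alanine and run 30 min at room temperature.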
SNCA viab count: reduces viability of HEK-293 SNCA reporter cells; 150,000 tested, 0.12% active; AID 1671193; Potency, µM (top dose mostly 57.1 µM), usual class: cytotoxic; HEK-293-SNCA-luc viability, GF-AFC fluorescence, 24 h; further: nearly all actives have a fitted effect of over 30% in size
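HEK-293-SNCA-luc cells (1500/well) plated 24 h, then exposed 24 h to a dilution series; GF-AFC added 30 min at 37C, fluorescence 405/540 nm; normalised to medium-only and DMSO wells, Hill fit.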
IP6K1 inh: IP6K1 kinase inhibition. 140,000 tested, 0.81% active. activity change, % (series mostly up to about 58 µM). Q92551. IP6K1 kinase, ADP-Glo luminescence, 2 h; active compounds read low. AID 1645851; in the data active means activity change below about -25%
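ADP-Glo luminescence measures ADP made by human IP6K1 during a 2 h RT reaction with ATP/IP6 (mix at 1.3 mM/130 uM); top library doses 57.5 and 19.1 uM final.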
IP6K1 inh cnf: confirmation of human IP6K1 inhibitors; shares compounds with IP6K1 inh; recombinant IP6K1 kinase, ADP-Glo luminescence, 2 h; Potency, µM (series often up to 49 µM), usual class: inhibitors; 1,200 tested, 13% active; AID 1645852; further: nearly all actives have a fitted effect of over 65% in size
A number is an active result. Unless noted, the call rests on the fitted dose curve; in most records, active means well fitted curve in the direction sought with a large enough effect; inconclusive means small, poorly fitted or top-dose-only effect, or another doubt; inactive means no such curve, though single readings can be large; an effect the other way counts as inactive or inconclusive.

`Fc1ccc(C2Cn3nnc(-c4nc(-c5ccc6c(c5)OCO6)no4)c3CO2)cc1` (stereo unspecified) gave SNCA expr inh inactive, GPT2 inhibitor inactive, SNCA viab count inactive, IP6K1 inh -28 and IP6K1 inh cnf inactive.
For COc1cc(Nc2ccc([N+](=O)[O-])cc2C(=O)O)cc2ccccc12 the results were GPT2 inhibitor inactive, SNCA viab count inactive, IP6K1 inh -25 and IP6K1 inh cnf inconclusive.
Screening Cc1ccc(-c2ccc(CCC(=O)O)n2-c2ccc(C)c(Cl)c2)cc1 returned SNCA expr inh inactive, SNCA viab count inactive and IP6K1 inh inactive.
`CCn1nccc1C(=O)N1CCc2nc3cc(-c4ccccc4Cl)[nH]n3c(=O)c2C1` gave SNCA expr inh inconclusive, GPT2 inhibitor inactive, SNCA viab count inactive and IP6K1 inh inactive.
Screening COC(=O)c1cccnc1-n1c(=O)c2cccnc2n(CC(=O)Nc2ccccc2F)c1=O returned SNCA expr inh inactive, SNCA viab count inactive, IP6K1 inh -28 and IP6K1 inh cnf inactive.
For c1csc(-c2nc3ccccn3c2Nc2ccc3c(c2)OCCO3)c1 the results were SNCA expr inh inactive, SNCA viab count inactive and IP6K1 inh inactive.
`CC(C)Cn1c(-c2cccc(Br)c2)nc2ccccc21` gave SNCA expr inh inactive, SNCA viab count inactive, IP6K1 inh -33 and IP6K1 inh cnf inactive.
Screening C[S+](=O)([O-])c1cccc(NC(=O)Cc2c[nH]c3ncc(-c4ccccc4)cc23)c1 returned SNCA expr inh inactive, GPT2 inhibitor inactive, SNCA viab count inactive, IP6K1 inh -26 and IP6K1 inh cnf inconclusive.
CCCc1nnc(C[C@@H]2C[C@@H](C(C)C)[C@H](CNc3cccnc3)C=C2C)o1 was read as SNCA expr inh inactive, GPT2 inhibitor 10µM, SNCA viab count inactive, IP6K1 inh -25 and IP6K1 inh cnf inactive.
For Cc1noc(C)c1C(=O)N1Cc2ccccc2CC2(CCN(C)C2)C1 (stereo unspecified) the results were SNCA expr inh inactive, GPT2 inhibitor inactive, SNCA viab count inactive and IP6K1 inh inactive.
`Cc1cccc(CN2CCNc3cc(-c4ccnc(C)c4)ncc3C2)c1` gave SNCA expr inh inactive, GPT2 inhibitor inactive, SNCA viab count inconclusive, IP6K1 inh -29 and IP6K1 inh cnf inactive.
O=C(NCCNC(=O)C1CC1)c1ccc(-c2cccc(C(F)(F)F)c2)cc1 was read as IP6K1 inh inactive.
`COc1cc(-c2nc(-c3c(C)noc3C)cc3cc(CN(C)C)oc23)ccn1` gave SNCA expr inh inactive, GPT2 inhibitor inactive, SNCA viab count inactive, IP6K1 inh -33 and IP6K1 inh cnf inconclusive.
For Cc1cccc2c1O[C@H]1[C@H](C(N)=O)CN(C(=O)OCC(C)C)[C@@H]21 the results were IP6K1 inh inactive.
Screening O=C(CC1CCCC1)NCC1CCC(=O)N(Cc2ccccc2)CC1 (stereo unspecified) returned SNCA expr inh inconclusive, GPT2 inhibitor inactive, SNCA viab count inactive and IP6K1 inh inactive.
Cc1ccc(CN(Cc2ccco2)C(=O)c2oc3ccc(C)cc3c2C)cc1 was read as SNCA expr inh inactive, SNCA viab count inactive and IP6K1 inh inactive.
COc1ccc(NC(=O)C2=CC(c3ccco3)=NS(=O)(=O)N2C)cc1 was read as SNCA expr inh inactive, SNCA viab count inactive, IP6K1 inh -30 and IP6K1 inh cnf inactive.
CN(C)CC(=O)N1Cc2ccccc2CC2(CCN(CC3CCNCC3)C2)C1 (stereo unspecified) was read as SNCA expr inh inactive, GPT2 inhibitor inactive, SNCA viab count inactive, IP6K1 inh -27 and IP6K1 inh cnf inconclusive.
`COc1ccccc1-c1cc(C(=O)NCc2cccnc2)c2c(c1)N(C)CCO2` gave SNCA expr inh inactive, GPT2 inhibitor inactive, SNCA viab count inactive and IP6K1 inh inactive.
Screening Cc1ccccc1-c1cc(C(=O)NCc2cnn(C)c2)c2c(c1)N(C)CCO2 returned SNCA expr inh inconclusive, GPT2 inhibitor inactive, SNCA viab count inactive, IP6K1 inh -25 and IP6K1 inh cnf inconclusive.
Cc1nc(-c2ccc(Cl)cc2)n(CC(=O)Nc2cccc(C(F)(F)F)c2)c(=O)c1CCO was read as SNCA expr inh inconclusive, GPT2 inhibitor inactive, SNCA viab count inactive and IP6K1 inh inactive.
